Measurements published in PubChem BioAssay (EPA / NIEHS).
Calls of active or inactive are those of the source. How the source made its calls: active means hit-call score of the fitted dose curve at least 0.9, where 1 is the maximum; inactive means score below 0.9.

Assays:
Settings in all cases: mRNA level, 48 h; actives raise or lower the signal
[1] = read-out: Early growth response protein 1 (EGR1) transcription factor, EGR1 (gene 1958); assay: LTEA_HepaRG_EGR1: Life Technologies and Expression Analysis (LTEA) Assay for Early growth response protein 1 (EGR1) transcription factor using HepaRG (AID 2283490)
Procedure, shortened: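 Differentiated HepaRG cells in serum-free induction medium exposed 48 hours, duplicate, to 8 half-log concentrations up to 100 uM in 0.5% DMSO. EGR1 mRNA measured by TaqMan qRT-PCR, normalized to ACTB, GAPDH, POLR2A; bidirectional fit versus DMSO.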

[2] = read-out: Ezrin (EZR), EZR (gene 7430); assay: LTEA_HepaRG_EZR: Life Technologies and Expression Analysis (LTEA) Assay for Ezrin (EZR) using HepaRG (AID 2283491)
Procedure, shortened: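 Gain or loss of EZR mRNA is scored relative to 0.5% DMSO in human HepaRG cultures treated 48 h with test chemicals in duplicate, eight half-log concentrations from 100 uM.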

[3] = read-out: Cytochrome P450 3A7 (Homo sapiens) (UniProt P24462); assay: LTEA_HepaRG_CYP3A7: Life Technologies and Expression Analysis (LTEA) Assay for CYP3A7 using HepaRG (AID 2283492)
Procedure, shortened: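 qRT-PCR of CYP3A7 in HepaRG lysates after 48 h treatment; concentration-response (8 points, max 100 uM) analysed bidirectionally relative to 0.5% DMSO controls.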

CYP3A5 (gene 1577) = assay: LTEA_HepaRG_CYP3A5: Life Technologies and Expression Analysis (LTEA) Assay for CYP3A5 using HepaRG (AID 2283493)
Procedure, shortened: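 HepaRG plated 48 h, switched to serum-free induction medium, chemicals added 48 h (max 100 uM, half-log, 0.5% DMSO). RNA isolated; CYP3A5 by TaqMan qRT-PCR. Gain/loss vs DMSO.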

[4] = read-out: Fatty Acid-Binding Protein 1 (FABP1), FABP1 (gene 2168); assay: LTEA_HepaRG_FABP1: Life Technologies and Expression Analysis (LTEA) Assay for Fatty Acid-Binding Protein 1 (FABP1) using HepaRG (AID 2283494)
Procedure, shortened: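 Differentiated human HepaRG cells exposed 48 h in serum-free induction medium to eight half-log concentrations up to 100 uM (0.5% DMSO), duplicate. FABP1 mRNA by qRT-PCR, normalised to ACTB, GAPDH, POLR2A; bidirectional fitting against DMSO.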

[5] = read-out: Cytochrome P450 4A22 (Homo sapiens) (UniProt Q5TCH4); assay: LTEA_HepaRG_CYP4A22: Life Technologies and Expression Analysis (LTEA) Assay for Cytochrome P450 4A22 (CYP4A22) using HepaRG (AID 2283495)
Procedure, shortened: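 Concentration-response (8 points, max 100 uM, 0.5% DMSO) in human HepaRG liver cells after 48 h exposure. CYP4A22 mRNA by TaqMan qRT-PCR with housekeeping-gene normalization.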

[6] = read-out: Cytochrome P450 7A1 (Homo sapiens) (UniProt P22680); assay: LTEA_HepaRG_CYP7A1: Life Technologies and Expression Analysis (LTEA) Assay for Cytochrome P450 7A1 (CYP7A1) using HepaRG (AID 2283496)
Procedure, shortened: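 HepaRG cells plated 48 h, then switched to serum-free induction medium and exposed in duplicate for 48 h to 8-point half-log series from 100 uM in 0.5% DMSO. CYP7A1 mRNA by qRT-PCR (TaqMan), normalized to ACTB/GAPDH/POLR2A; bidirectional fit versus DMSO.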

[7] = read-out: Glutathione S-Transferase (GSTA2), GSTA2 (gene 2939); assay: LTEA_HepaRG_GSTA2: Life Technologies and Expression Analysis (LTEA) Assay for Glutathione S-Transferase (GSTA2) using HepaRG (AID 2283497)
Procedure, shortened: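 Differentiated human HepaRG cells were exposed in duplicate for 48 h in serum-free induction medium, 8 points from 100 uM top in half-log steps, 0.5% DMSO. GSTA2 mRNA was measured by TaqMan qRT-PCR, normalized to ACTB, GAPDH and POLR2A; bidirectional fit versus DMSO.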

[8] = read-out: Glutamate-cysteine ligase catalytic (GCLC), GCLC (gene 2729); assay: LTEA_HepaRG_GCLC: Life Technologies and Expression Analysis (LTEA) Assay for Glutamate-cysteine ligase catalytic (GCLC) using HepaRG (AID 2283498)
Procedure, shortened: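 Differentiated HepaRG cells exposed 48 h in serum-free induction medium, eight-point half-log series topping at 100 uM in 0.5% DMSO, duplicates. GCLC mRNA by qRT-PCR normalized to ACTB, GAPDH and POLR2A, fitted bidirectionally versus DMSO.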

[9] = read-out: growth arrest and DNA damage 45 (GADD45G), GADD45G (gene 10912); assay: LTEA_HepaRG_GADD45G: Life Technologies and Expression Analysis (LTEA) Assay for growth arrest and DNA damage 45 (GADD45G) using HepaRG (AID 2283499)
Procedure, shortened: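 Concentration-response in HepaRG: 48 h dosing, 0.5% DMSO, highest level 100 uM. GADD45G expression by qRT-PCR, normalised to endogenous controls; bidirectional fit to DMSO.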

[10] = read-out: Glutamate-cysteine ligase regulatory (GCLM), GCLM (gene 2730); assay: LTEA_HepaRG_GCLM: Life Technologies and Expression Analysis (LTEA) Assay for Glutamate-cysteine ligase regulatory (GCLM) using HepaRG (AID 2283500)
Procedure, shortened: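 Cells were plated, cultured 48 h, switched to serum-free induction medium, then dosed in duplicate for 48 h at eight half-log concentrations up to 100 uM. RNA was then profiled by qRT-PCR; gain or loss versus DMSO was fitted.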

[11] = read-out: Glutathione S-transferase M3 (GSTM3), GSTM3 (gene 2947); assay: LTEA_HepaRG_GSTM3: Life Technologies and Expression Analysis (LTEA) Assay for Glutathione S-transferase M3 (GSTM3) using HepaRG (AID 2283501)
Procedure, shortened: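 Expression of GSTM3 is determined by qRT-PCR in human liver HepaRG cells treated 48 h with an 8-point half-log range from 100 uM in 0.5% DMSO.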

[12] = read-out: Heat shock 70 kDa protein 1 (HSPA1A), gene 3303; assay: LTEA_HepaRG_HSPA1A: Life Technologies and Expression Analysis (LTEA) Assay for Heat shock 70 kDa protein 1 (HSPA1A) using HepaRG (AID 2283502)
Procedure, shortened: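 Readout is HSPA1A transcript level by microfluidic qRT-PCR, normalized to three housekeeping genes and analysed for gain or loss of signal relative to 0.5% DMSO. Human HepaRG cultures received test chemicals for 48 h at up to 100 uM.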

[13] = read-out: Hypoxia-inducible factor 1-alpha (Homo sapiens) (UniProt Q16665); assay: LTEA_HepaRG_HIF1A: Life Technologies and Expression Analysis (LTEA) Assay for Hypoxia-inducible factor 1 (HIF1A) Trancription factor using HepaRG (AID 2283503)
Procedure, shortened: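 Differentiated HepaRG cells in serum-free induction medium exposed 48 h, in duplicate, to 8-point half-log series from 100 uM in 0.5% DMSO. HIF1A mRNA measured by TaqMan qRT-PCR, normalized to ACTB/GAPDH/POLR2A, fitted bidirectionally versus DMSO.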

[14] = read-out: 3-Hydroxy-3-Methylglutaryl-CoA Synthase 2 (HMGCS2), HMGCS2 (gene 3158); assay: LTEA_HepaRG_HMGCS2: Life Technologies and Expression Analysis (LTEA) Assay for 3-Hydroxy-3-Methylglutaryl-CoA Synthase 2 (HMGCS2) using HepaRG (AID 2283504)
Procedure, shortened: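 This steatosis marker was read as HMGCS2 mRNA change in HepaRG cells treated 48 h with up to 100 uM chemical. Normalisation used housekeeping genes; activity in either direction was fitted relative to 0.5% DMSO vehicle.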

HGF (gene 3082) = assay: LTEA_HepaRG_HGF: Life Technologies and Expression Analysis (LTEA) Assay for Hepatocyte Growth Facto (HGF) using HepaRG (AID 2283505)
Procedure, shortened: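 Using HepaRG monolayers kept in 0.5% DMSO, chemicals were tested in duplicate over eight half-log concentrations from 100 uM for 48 h. Endpoint: HGF mRNA change relative to DMSO, normalized to ACTB/GAPDH/POLR2A.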

[15] = read-out: Insulin Like Growth Factor 1 (IGF1), IGF1 (gene 3479); assay: LTEA_HepaRG_IGF1: Life Technologies and Expression Analysis (LTEA) Assay for Insulin Like Growth Factor 1 (IGF1) using HepaRG (AID 2283506)
Procedure, shortened: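 HepaRG, plated 48 h, then switched to serum-free induction media; test chemical 8-pt half-log from 100 uM (0.5% DMSO), duplicate, 48 h. Lysis in RLT, TaqMan qRT-PCR, norm. ACTB/GAPDH/POLR2A. Bidirectional fit vs DMSO.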

[16] = read-out: Intercellular Adhesion Molecule 1 (ICAM1), ICAM1 (gene 3383); assay: LTEA_HepaRG_ICAM1: Life Technologies and Expression Analysis (LTEA) Assay for Intercellular Adhesion Molecule 1 (ICAM1) using HepaRG (AID 2283507)
Procedure, shortened: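 Using the human liver line HepaRG, compounds are tested in duplicate over 48 h at concentrations up to 100 uM. Expression is determined by TaqMan qRT-PCR, normalized to endogenous controls, and analysed relative to 0.5% DMSO vehicle.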

[17] = read-out: Insulin-like growth factor-binding protein 1 (IGFBP1), IGFBP1 (gene 3484); assay: LTEA_HepaRG_IGFBP1: Life Technologies and Expression Analysis (LTEA) Assay for Insulin-like growth factor-binding protein 1 (IGFBP1) using HepaRG (AID 2283508)
Procedure, shortened: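 HepaRG, 48 h, 8 conc. (max 100 uM, half-log), duplicates, 0.5% DMSO. Readout: TaqMan qRT-PCR, ACTB/GAPDH/POLR2A normalisation. Fit: bidirectional vs DMSO.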

[18] = read-out: Interleukin 6 (IL6), IL6 (gene 3569); assay: LTEA_HepaRG_IL6: Life Technologies and Expression Analysis (LTEA) Assay for Interleukin 6 (IL6) using HepaRG (AID 2283509)
Procedure, shortened: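 HepaRG cells exposed in duplicate for 48 h to eight half-log concentrations, top 100 uM, in 0.5% DMSO serum-free induction medium. mRNA measured by qRT-PCR, normalized to ACTB, GAPDH and POLR2A. Bidirectional fit versus DMSO.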

Measured: AC50

Cytochrome P450 3A7 (Homo sapiens), sequence (P24462 whole entry, looked up): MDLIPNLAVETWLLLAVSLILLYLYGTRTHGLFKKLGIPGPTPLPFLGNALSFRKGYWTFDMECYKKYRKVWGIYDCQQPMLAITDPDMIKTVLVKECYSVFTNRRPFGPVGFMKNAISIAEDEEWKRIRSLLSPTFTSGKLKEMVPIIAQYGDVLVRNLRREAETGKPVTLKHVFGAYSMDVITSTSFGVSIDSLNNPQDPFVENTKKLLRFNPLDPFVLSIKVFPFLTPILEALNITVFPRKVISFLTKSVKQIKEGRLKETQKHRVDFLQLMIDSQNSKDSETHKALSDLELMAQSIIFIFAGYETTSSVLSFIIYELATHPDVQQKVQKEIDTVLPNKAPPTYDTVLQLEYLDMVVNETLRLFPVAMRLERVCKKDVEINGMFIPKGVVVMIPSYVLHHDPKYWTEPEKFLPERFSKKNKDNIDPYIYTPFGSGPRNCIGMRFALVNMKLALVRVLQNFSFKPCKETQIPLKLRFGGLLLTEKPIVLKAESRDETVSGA
Hypoxia-inducible factor 1-alpha (Homo sapiens), sequence (Q16665 whole entry, looked up): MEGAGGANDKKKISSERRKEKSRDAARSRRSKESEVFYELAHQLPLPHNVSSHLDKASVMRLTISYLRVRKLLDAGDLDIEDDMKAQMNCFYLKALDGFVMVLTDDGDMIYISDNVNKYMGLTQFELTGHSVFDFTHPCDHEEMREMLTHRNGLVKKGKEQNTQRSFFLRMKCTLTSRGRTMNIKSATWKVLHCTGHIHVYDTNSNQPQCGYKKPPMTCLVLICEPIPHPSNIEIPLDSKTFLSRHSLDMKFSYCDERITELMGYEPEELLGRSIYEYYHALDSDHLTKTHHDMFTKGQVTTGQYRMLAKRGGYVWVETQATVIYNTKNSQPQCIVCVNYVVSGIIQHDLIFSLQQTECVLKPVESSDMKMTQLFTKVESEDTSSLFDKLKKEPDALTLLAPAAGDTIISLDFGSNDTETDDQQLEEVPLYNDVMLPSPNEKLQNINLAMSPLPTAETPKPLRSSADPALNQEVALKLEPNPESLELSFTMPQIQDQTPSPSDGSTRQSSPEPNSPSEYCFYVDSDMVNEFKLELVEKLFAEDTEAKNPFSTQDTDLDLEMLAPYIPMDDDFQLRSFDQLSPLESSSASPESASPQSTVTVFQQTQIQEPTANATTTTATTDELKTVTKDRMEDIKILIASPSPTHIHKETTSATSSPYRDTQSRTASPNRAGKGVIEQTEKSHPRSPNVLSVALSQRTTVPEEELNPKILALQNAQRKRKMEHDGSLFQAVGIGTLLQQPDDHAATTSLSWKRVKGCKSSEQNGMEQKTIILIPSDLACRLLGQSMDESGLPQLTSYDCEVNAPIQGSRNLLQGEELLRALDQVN

CCC(C)(NC(=O)c1cc(Cl)c(C)c(Cl)c1)C(=O)CCl (stereo not given)
inactive: [1] | [8] | [9] | [10] | [13] | [15] | [16] | [18]
active: [2] 75.7 µM | [3] 82.1 µM | CYP3A5 (gene 1577) 89.6 µM | [4] 46.5 µM | [5] 74.9 µM | [6] 73.8 µM | [7] 78.7 µM | [11] 50.2 µM | [12] 89.2 µM | [14] 80.6 µM | HGF (gene 3082) 77.4 µM | [17] 80.8 µM

CC1(C)C(C=C(Cl)Cl)C1C(=O)OC(C#N)c1ccc(F)c(Oc2ccccc2)c1 (stereo not given)
inactive: all assays above

COP(=S)(OC)Oc1ccc(SC)c(C)c1
active: [10] 0.244 µM
not listed: [3]
inactive: all other assays above

CC1(c2ccc(Oc3ccccc3)cc2)OC(=O)N(Nc2ccccc2)C1=O (stereo not given)
inactive: [8] | [13] | HGF (gene 3082)
active: [1] 82.1 µM | [2] 4.5 µM | [3] 24.8 µM | CYP3A5 (gene 1577) 90.2 µM | [4] 18.7 µM | [5] 9.55 µM | [6] 12.3 µM | [7] 24.5 µM | [9] 12.3 µM | [10] 9.75 µM | [11] 50.2 µM | [12] 80.5 µM | [14] 12.5 µM | [15] 8.33 µM | [16] 13.3 µM | [17] 13.4 µM | [18] 21.1 µM

O=C(O)CCCOc1ccc(Cl)cc1Cl
active: CYP3A5 (gene 1577) 36.5 µM | [4] 10.1 µM
not listed: [3]
inactive: all other assays above

COP(=O)(OC)OC=C(Cl)Cl
not listed: [4]
inactive: all other assays above

O=[N+]([O-])/N=C1\NCCN1Cc1ccc(Cl)nc1
active: [4] 36 µM | [6] 34.1 µM | [7] 39.9 µM | [8] 24.6 µM | [12] 25 µM | [14] 33.9 µM | [15] 23 µM
inactive: all other assays above

N#Cc1c(Cl)c(Cl)c(Cl)c(C#N)c1Cl
active: [3] 50 µM | [4] 77.7 µM | [7] 34 µM | [12] 17.3 µM | [17] 3.27 µM
not listed: [5]
inactive: all other assays above

Clc1ccccc1-c1nnc(-c2ccccc2Cl)nn1
active: [3] 6.87 µM | [4] 18.8 µM | [6] 24 µM | [10] 23 µM
not listed: [8]
inactive: all other assays above

CCC(C)Nc1c([N+](=O)[O-])cc(C(C)(C)C)cc1[N+](=O)[O-] (stereo not given)
active: [4] 50 µM | [5] 38.7 µM | [6] 34.4 µM | [14] 50 µM | [15] 48 µM
inactive: all other assays above

COP(=S)(OC)Oc1ccc([N+](=O)[O-])cc1
inactive: all assays above

CCCN(CCOc1c(Cl)cc(Cl)cc1Cl)C(=O)n1ccnc1
active: [1] 27.9 µM | [2] 31.1 µM | [3] 32.4 µM | [4] 32.9 µM | [5] 27.7 µM | [6] 33.2 µM | [7] 31.8 µM | [8] 12.4 µM | [9] 13 µM | [10] 13.4 µM | [11] 78 µM | [14] 29.7 µM | [15] 24.4 µM | [16] 50 µM | [17] 24.4 µM | [18] 36.5 µM
inactive: CYP3A5 (gene 1577) | [12] | [13] | HGF (gene 3082)
